PubChem BioAssay AID1835 (Johns Hopkins Ion Channel Center, 2009)
About 750 (31%) of roughly 2,400 compounds were called active.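 How the source made its calls: active means median signal gain over dofetilide-blocked control wells reaching their mean plus 3 SD, so readout 1 at least 0; inactive means the rest.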 The list shows a part of the results.

Biological target: Voltage-gated inwardly rectifying potassium channel KCNH2 (Homo sapiens) (UniProt Q12809)
Experiment: hERG protection against dofetilide inhibition, confirmation, cell-based, thallium flux, duplicate retest, dofetilide IC70 (AID 1835)
Conditions: hERG cell line, FluxOR thallium flux, dofetilide-blocked; at 10 µM; hits give high values

Sequence of Voltage-gated inwardly rectifying potassium channel KCNH2 (Homo sapiens) (Q12809 whole entry, looked up): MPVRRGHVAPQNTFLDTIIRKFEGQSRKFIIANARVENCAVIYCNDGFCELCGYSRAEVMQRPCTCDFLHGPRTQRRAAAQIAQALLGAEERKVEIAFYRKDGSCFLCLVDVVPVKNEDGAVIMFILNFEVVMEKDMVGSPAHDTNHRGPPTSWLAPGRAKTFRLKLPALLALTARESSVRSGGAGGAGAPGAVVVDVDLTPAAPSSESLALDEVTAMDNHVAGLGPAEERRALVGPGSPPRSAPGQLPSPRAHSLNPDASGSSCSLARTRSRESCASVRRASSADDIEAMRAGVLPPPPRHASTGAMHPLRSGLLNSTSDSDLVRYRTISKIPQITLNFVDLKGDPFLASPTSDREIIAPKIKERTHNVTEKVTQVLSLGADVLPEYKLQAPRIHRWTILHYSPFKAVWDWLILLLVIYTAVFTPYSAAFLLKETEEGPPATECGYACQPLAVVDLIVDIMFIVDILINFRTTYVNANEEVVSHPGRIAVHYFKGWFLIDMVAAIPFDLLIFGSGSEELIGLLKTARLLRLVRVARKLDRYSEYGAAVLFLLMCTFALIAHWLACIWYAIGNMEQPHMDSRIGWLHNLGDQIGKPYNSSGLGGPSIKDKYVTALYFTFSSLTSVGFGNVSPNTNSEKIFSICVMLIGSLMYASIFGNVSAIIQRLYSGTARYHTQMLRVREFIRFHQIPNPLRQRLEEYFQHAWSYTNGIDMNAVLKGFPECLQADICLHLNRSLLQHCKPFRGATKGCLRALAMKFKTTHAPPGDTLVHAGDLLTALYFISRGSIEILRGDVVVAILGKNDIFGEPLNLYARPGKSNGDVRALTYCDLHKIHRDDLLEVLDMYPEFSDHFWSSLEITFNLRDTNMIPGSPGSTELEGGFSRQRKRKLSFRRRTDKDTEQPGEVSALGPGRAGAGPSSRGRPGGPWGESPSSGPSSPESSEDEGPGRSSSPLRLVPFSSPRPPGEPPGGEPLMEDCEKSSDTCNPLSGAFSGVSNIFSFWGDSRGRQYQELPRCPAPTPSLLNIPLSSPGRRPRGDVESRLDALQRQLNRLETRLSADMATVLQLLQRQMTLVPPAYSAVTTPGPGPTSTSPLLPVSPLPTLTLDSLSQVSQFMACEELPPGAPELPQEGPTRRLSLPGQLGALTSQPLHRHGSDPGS

Row | Structure (SMILES) | activity increase over dofetilide control, less the hit threshold
1 | C=CCN(c1cccc(C(F)(F)F)c1)S(=O)(=O)c1cccc(C(=O)OCC(=O)Nc2ccccc2)c1 | -6% (inactive)
2 | Cc1cc(C)c2nc(NC(=O)CN3C(=O)NC4(CCCC4)C3=O)sc2c1 | -10% (inactive)
3 | S=C(N/N=C/c1ccccc1Cl)Nc1cccc(Cl)c1Cl | 23% (active)
4 | CC(C)CCn1c(SCC(=O)NC2CC2)nc2cc(Cl)ccc2c1=O | -13% (inactive)
5 | Cc1cc(NC(=O)CSc2ccc3nnc(-c4cccs4)n3n2)no1 | -17% (inactive)
6 | c1ccc2oc(-c3nn4c(Cn5cnc6ccccc65)nnc4s3)cc2c1 | -12% (inactive)
7 | CC1(C)Cc2c(ccc3ccccc23)C2=C(C(=O)N3CCCC3)C(=O)C(=O)N21 | -16% (inactive)
8 | Nc1nc2c(s1)CCCCCCCCCC2 | -11% (inactive)
9 | COc1cc2c(cc1OC)CN(C(=O)c1ccc3nc[nH]c3c1)CC2 | -2% (inactive)
10 | Cc1ccc(-c2nc(CS(=O)(=O)CC(=O)NCCN3CCOCC3)c(C)o2)cc1 | -13% (inactive)
11 | O=c1c2ccccc2[nH]c(=S)n1CCc1ccccc1 | 20% (active)
12 | CCOC(=O)N1CCN(C(=O)c2ccc(C)c(S(=O)(=O)Nc3ccccc3)c2)CC1 | -1% (inactive)
13 | CC(=O)/C=C1/C(=O)Nc2ccccc21 | -39% (inactive)
14 | C/C(=N\N1CCN(C2c3ccccc3-c3ccccc32)CC1)c1ccncc1 | -18% (inactive)
15 | CCc1cccc(C)c1NC(=O)C1=C(C(=O)O)CCCC1 | -14% (inactive)
16 | Cc1ccc(O)c(C(=O)CC(=O)c2ccccc2Cl)c1 | -2% (inactive)
17 | CO/N=C(\CCC(=O)O)c1cccs1 | -20% (inactive)
18 | CCC(=O)N1CCN(c2nc(CC)nc3sc4c(c23)CCCC4)CC1 | -30% (inactive)
19 | CN(C)C(=O)c1ccc(NC(=O)c2cncc(Br)c2)cc1 | -12% (inactive)
20 | Cc1ccc(Nc2nc(-c3ccncc3)cs2)cc1 | -8% (inactive)
21 | CCOC(=O)c1cccc(C(=O)Nc2nc3ccc(OC)cc3s2)n1 | -14% (inactive)
22 | CSC(=S)N/N=C/c1ccccc1 | 34% (active)
23 | Nc1ccc(Cl)c(NC(=O)c2cccs2)c1 | -11% (inactive)
24 | CCOc1ccc(N(CC)C(=O)COc2cc(=O)n(C)c3ccccc23)cc1 | 1% (active)
25 | Cc1oc2ccc(OCc3ccc(Cl)cc3)cc2c1C(=O)O | -7% (inactive)

Row | Structure (SMILES) | activity increase over dofetilide control, less the hit threshold
26 | O=c1c2ccc(Cl)cc2nc(-c2ccc([N+](=O)[O-])cc2)n1O | 16% (active)
27 | O=C(Nc1nc2c(Br)cc(Br)cc2c(=O)s1)C1CCC1 | 1% (active)
28 | COc1ccc(-c2c(C#N)c(SCC(=O)c3cc4ccccc4oc3=O)nc(C)c2C(=O)Nc2ccccc2)cc1 | -13% (inactive)
29 | O=C(CSc1nnc(-c2ccncc2)o1)c1cccc([N+](=O)[O-])c1 | -10% (inactive)
30 | NS(=O)(=O)c1ccc(NC(=O)c2ccc(S(=O)(=O)N3CCc4ccccc43)cc2)cc1 | -1% (inactive)
31 | S=c1[nH]nc(Cc2ccc(Br)cc2)n1/N=C/c1ccc(Cl)cc1 | -5% (inactive)
32 | COc1ccc2nc(N=Nc3c(O)ccc4ccccc34)sc2c1 | 31% (active)
33 | Cc1ccc2cc(CN(CCCN(C)C)C(=S)NCc3ccccc3)c(=O)[nH]c2c1C | -19% (inactive)
34 | O=[N+]([O-])C1=CC=C2C(=NC3(CCCCC3)N2O)C1=NC1CCCCC1 | -15% (inactive)
35 | CCO/C=C1\N=C(c2ccc(F)cc2)OC1=O | -5% (inactive)
36 | O=C(NC(=S)Nc1ccccc1)c1ccc(Br)o1 | 5% (active)
37 | Cc1ccc(C)c(NC(=S)NNC(=O)c2csc3c2CCC(C)C3)c1 (configuration not stated) | 9% (active)
38 | Cn1nnnc1Sc1ncnc2scc(-c3ccc(F)cc3)c12 | -12% (inactive)
39 | O=C1OC(/C=C/c2ccc(Cl)cc2Cl)=NC/1=C\c1cccs1 | -7% (inactive)
40 | C=CCn1c(=S)[nH]c2cc(-c3ccccc3)sc2c1=O | 6% (active)
41 | O=C1CCN(S(=O)(=O)c2ccc(Cl)cc2)CCN1 | -25% (inactive)
42 | COC(=O)c1c(NC(=O)c2ccco2)sc2c1C(C(=O)OC)CC2 (configuration not stated) | -18% (inactive)
43 | O=C(c1ccc(CS(=O)c2cccc(Cl)c2)o1)N1CCCCCC1 (configuration not stated) | -7% (inactive)
44 | O=C1CC(c2ccccc2)c2cccc(F)c21 (configuration not stated) | -22% (inactive)
45 | O=C(C1CCN(S(=O)(=O)c2cc(Cl)ccc2Cl)CC1)N1CCOCC1 | -16% (inactive)
46 | CC(C)(C)NC(=O)CN(C(=O)CS(=O)CC(=O)Nc1ccc(F)cc1)c1cccc(F)c1 (configuration not stated) | -13% (inactive)
47 | CCn1c2ccccc2c2cc(NC(=O)COc3ccccc3)ccc21 | -20% (inactive)
48 | COc1ccccc1NC(=S)NC(=O)c1ccc(-c2ccc(Cl)cc2)o1 | 8% (active)
49 | COc1cccc(C=NCC(C)N=Cc2cccc(OC)c2O)c1O (configuration not stated) | 7% (active)
50 | O=[N+]([O-])c1cc(S(=O)(=O)/N=C(/c2ccccc2)N2CCOCC2)ccc1Cl | -16% (inactive)

Row | Structure (SMILES) | activity increase over dofetilide control, less the hit threshold
51 | O=C1C(=O)N(CCN2CCOCC2)C(c2cccnc2)/C1=C(/O)c1ccc(Cl)cc1 (configuration not stated) | -8% (inactive)
52 | Cc1ccc(NC(=O)c2ccc3c(c2)OCO3)cc1Cl | -10% (inactive)
53 | COc1cc(/C=C/C(=O)N[C@@H](Cc2c[nH]c3ccccc23)C(=O)O)ccc1O | -8% (inactive)
54 | Cc1ccc(C(C(=O)NC(C)(C)C)N(Cc2cccnc2)C(=O)C(=O)NC2CCCCC2)o1 (configuration not stated) | 0% (active)
55 | O=C(Nc1ccccc1)N1CCSc2cc(Cl)ccc21 | -1% (inactive)
56 | Cc1cccc(N2CCN(C(=O)Cc3c(C(=O)O)[nH]c4ccc(Cl)cc34)CC2)c1C | -14% (inactive)
57 | CCCCCCn1c(-c2cccs2)n[nH]c1=S | -8% (inactive)
58 | COc1ccc(S(=O)(=O)Nc2ccc(Cl)cn2)c(C)c1C | -9% (inactive)
59 | CN1CCN(c2ccc(NC(=O)c3ccc(Br)o3)cc2)CC1 | -2% (inactive)
60 | COc1ccc(NC(=S)NC(=O)c2csnn2)cc1 | 23% (active)
61 | Cn1cc(CCC(=O)N2CCCC(Nc3ccc(F)cc3)C2)cn1 (configuration not stated) | -13% (inactive)
62 | COc1ccc(-n2cnc3ccccc3c2=O)c([N+](=O)[O-])c1 | -9% (inactive)
63 | O=C(Nc1ccc2[nH]c(=S)sc2c1)Nc1ccccc1F | -16% (inactive)
64 | S=c1nc(-c2ccc(Br)cc2)[nH]c2ccccc12 | 50% (active)
65 | Cc1cccc(/N=C/c2sc3ccccc3c2O)n1 | -13% (inactive)
66 | O=C(NCCc1ccc(F)cc1)c1coc(=O)c(Br)c1 | -17% (inactive)
67 | C=CCc1cccc(C2Nc3ccccc3C(=O)N2O)c1O (configuration not stated) | 1% (active)
68 | C/C(=N\NC(=O)COc1ccc(C)cc1C(C)C)c1ccc(-n2ccnc2)cc1 | 6% (active)
69 | O=C(O)c1ccc(N=NNc2cccc([N+](=O)[O-])c2)cc1 | -2% (inactive)
70 | Cc1cc(S(=O)(=O)NCC(C)C)ccc1OCC(=O)NCc1ccccn1 | -29% (inactive)
71 | COc1ccc(CCNC(=O)C(=O)Nc2ccc3c(c2)OCO3)cc1OC | -22% (inactive)
72 | CCOc1ccc(NC(=S)NS(=O)(=O)c2cc(Br)ccc2OCC)cc1 | 37% (active)
73 | Oc1ccc(Br)cc1-c1n[nH]c(=S)n1Cc1ccccc1 | -17% (inactive)
74 | Fc1ccccc1N1CCN(c2cnc3ccccc3n2)CC1 | -9% (inactive)
75 | O=C1NC(=O)C2(COC(c3cccc([N+](=O)[O-])c3)OC2)S1 (configuration not stated) | -12% (inactive)

Row | Structure (SMILES) | activity increase over dofetilide control, less the hit threshold
76 | C/C(=C/CCC(C)[C@H]1CC[C@@]2(C)C3=C(CC[C@]12C)[C@@]1(C)CCC(=O)C(C)(C)[C@@H]1CC3)C(=O)O (some centres not stated) | 45% (active)
77 | Clc1cccc(-c2ccc(C=Nc3ccc(N4CCOCC4)cc3)o2)c1Cl | -12% (inactive)
78 | COc1cc(C2NC(=O)NC(C)=C2C(=O)OCC2CCCCC2)ccc1O (configuration not stated) | -3% (inactive)
79 | CC/C(=N\NC(=O)c1nnn(-c2nonc2N)c1-c1cccs1)c1ccccc1 | -4% (inactive)
80 | S=c1[nH]nc(-c2cccs2)n1/N=C/c1c(Cl)cccc1Cl | 4% (active)
81 | O=C(COc1ccc2ccccc2c1)Nc1ccc(Br)cc1C(=O)O | -10% (inactive)
82 | COc1ccc(/C=C2/S/C(=N/N=C3\CC4CCC3(C)C4(C)C)NC2=O)cc1 (configuration not stated) | 20% (active)
83 | COc1cccc(OC)c1C(=O)NC(=S)N1CCN(c2ccc(C(F)(F)F)cc2[N+](=O)[O-])CC1 | 6% (active)
84 | O=c1ccc(N=Nc2ccccc2)ccc1O | 68% (active)
85 | CC(C)NC(=S)N/N=C/c1ccc(C(C)(C)C)cc1 | -13% (inactive)
86 | COc1ccc(OCC(=O)NNC(=O)C(=O)Nc2cc(OC)ccc2OC)cc1 | 8% (active)
87 | CN(C(=S)NC(=O)c1ccccc1)C1CCCCC1 | 16% (active)
88 | O=C(COC(=O)c1cc(Br)ccc1O)Nc1cccnc1Cl | -14% (inactive)
89 | O=C(Nc1nnc(-c2ccc3c(c2)CCCC3)o1)c1ccc(Cl)cc1Cl | 9% (active)
90 | CC1CCCCC1NC(=S)NC(=O)c1sc2ccccc2c1Cl (configuration not stated) | 5% (active)
91 | CCc1nnc(NC(=O)C2CCCCN2S(=O)(=O)c2ccccc2)s1 (configuration not stated) | -16% (inactive)
92 | COCCOC(=O)C1=C(C)Nc2ncnn2C1c1ccc(F)cc1 (configuration not stated) | -26% (inactive)
93 | O=C(O)c1cc(NN=C2c3ccccc3-c3ccccc32)ccc1Cl | -4% (inactive)
94 | Cc1ccc(C(=O)Nc2nc(=O)n(C)s2)cc1 | -1% (inactive)
95 | CCN(CC(=O)NCc1ccc(Cl)cc1)C(=O)CCOc1ccc(C)cc1 | -14% (inactive)
96 | S=c1nc(-c2ccccc2)[nH]n1-c1ccccc1 | 54% (active)
97 | CCOC(=O)c1nnn(CC(=O)Nc2ccccc2OC)c1C(=O)OCC | -3% (inactive)
